Measured values as given in PMC10726135, “HNF4α isoforms regulate the circadian balance between carbohydrate and lipid metabolism in the liver”.
Whole data set: some 18,000 sequences, median “log2 normalized intensity” near 0.39, cut for the highest 2% near 6.6. This is one part of a sample in which the highest values are shown more often than they occur.

biological target: T1, HNF4alpha2 (COS-7 nuclear extract) (Homo sapiens, UniProt P41235 1-474); assay: protein-binding microarray; COS-7 nuclear extract on double-stranded Agilent 4x180k PBM; binding buffer, salt, pH and temperature not given in the material; high values mean tight binding; conditions: chain copies: 2; label: 3' end of strand 1 on the slide; dsDNA, one strand shown
T1 sequence: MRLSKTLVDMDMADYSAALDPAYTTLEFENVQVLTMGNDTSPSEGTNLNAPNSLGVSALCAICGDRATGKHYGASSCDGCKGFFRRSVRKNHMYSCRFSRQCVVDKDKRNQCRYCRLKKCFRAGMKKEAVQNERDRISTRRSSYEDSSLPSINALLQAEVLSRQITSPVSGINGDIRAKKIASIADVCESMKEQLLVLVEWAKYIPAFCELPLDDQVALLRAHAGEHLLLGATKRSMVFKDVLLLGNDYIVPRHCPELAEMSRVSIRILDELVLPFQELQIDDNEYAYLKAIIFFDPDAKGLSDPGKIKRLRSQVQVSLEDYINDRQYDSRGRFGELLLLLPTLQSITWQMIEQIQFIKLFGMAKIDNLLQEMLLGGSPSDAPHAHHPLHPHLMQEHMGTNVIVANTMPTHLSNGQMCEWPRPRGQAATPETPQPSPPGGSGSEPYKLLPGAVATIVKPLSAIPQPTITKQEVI
Method in brief: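 The binding signal is Agilent software's gProcessedSignal after background correction and normalization. Arrays were a custom Agilent SurePrint G3 4x180k design of double-stranded ~60-nt oligonucleotides with ~44,000 test sequences in quadruplicate, probed with nuclear extracts of COS-7 cells transiently expressing a human HNF4α isoform. Scans were made at 2-µm resolution on an Agilent G2565CA scanner.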

Row | Sequence | binding signal
1 | CTCTCTTTCTTCCCCCACTCCAAGTTCCTTGCCTAGGGAGATTAGAGTATCGGTCGA | 4.22 log2 normalized intensity
2 | AACCTTCATCTCTCTTTGTTGACATCTGCTGCCTAGGGAGATTAGAGTATCGGTCGA | 0.528 log2 normalized intensity
3 | GAGCTCAGTCACAGCAGTGGACTTTGACCTGCCTAGGGAGATTAGAGTATCGGTCGA | 11.2 log2 normalized intensity
4 | CTCTGCAAACATTTATTTTGTGTGCTAGATGCCTAGGGAGATTAGAGTATCGGTCGA | 1.54 log2 normalized intensity
5 | GCTAGGTGGCGGGCTGGCTCAGGACAGGTGGCCTAGGGAGATTAGAGTATCGGTCGA | 0.0816 log2 normalized intensity
6 | TACTGGGGATGGACTTTGGCCCTCAGCCCAGCCTAGGGAGATTAGAGTATCGGTCGA | 8.56 log2 normalized intensity
7 | TGATCCATTCTACCCCTGTGGTTGACCTTTGCCTAGGGAGATTAGAGTATCGGTCGA | 7.8 log2 normalized intensity
8 | ACCCCAAAACCCCCAAAGGTGAGTAGGGCCGCCTAGGGAGATTAGAGTATCGGTCGA | 2.67 log2 normalized intensity
9 | AGGTCAAAGTGCAACTACAAGGAGCAGCCTGCCTAGGGAGATTAGAGTATCGGTCGA | 3.48 log2 normalized intensity
10 | CACAAATTGGAGAGCATCTTGGACTTGGGAGCCTAGGGAGATTAGAGTATCGGTCGA | 2.73 log2 normalized intensity
11 | CCTCCTCTCTGGGTCAAAGGTCATCGCACCGCCTAGGGAGATTAGAGTATCGGTCGA | 7.54 log2 normalized intensity
12 | ATGACTCCAAAGTTCAAACTCTGAAAGCACGCCTAGGGAGATTAGAGTATCGGTCGA | 2.34 log2 normalized intensity
13 | AACACTATCTTCTTTCAGTGTTGACCTTTGGCCTAGGGAGATTAGAGTATCGGTCGA | 6.87 log2 normalized intensity
14 | TCCTGCCTTGGAGAAGTGAACTTTGCCCTCGCCTAGGGAGATTAGAGTATCGGTCGA | 10.2 log2 normalized intensity
15 | AACTACAGTTGACCTTTGAACACCACAAGTGCCTAGGGAGATTAGAGTATCGGTCGA | 7.56 log2 normalized intensity
16 | TGTTTTTTGCCCTTTGTACCCACACACACCGCCTAGGGAGATTAGAGTATCGGTCGA | 6.48 log2 normalized intensity
17 | GTGAGTGGACTTTGGTCCTGGTCAGACTTGGCCTAGGGAGATTAGAGTATCGGTCGA | 5.76 log2 normalized intensity
18 | ATATCTATATGTTTACATATCACTGTACTCGCCTAGGGAGATTAGAGTATCGGTCGA | 2.08 log2 normalized intensity
19 | CTTTGCTCCCACCCTGCAATTCCCCTGGGCGCCTAGGGAGATTAGAGTATCGGTCGA | 3.29 log2 normalized intensity
20 | GGGCAGCCCGTGTGGGCGGGTGCAGCTTCCGCCTAGGGAGATTAGAGTATCGGTCGA | -0.675 log2 normalized intensity
21 | GTCAAACCTTTGACCCTTTATAATCCCCTAGCCTAGGGAGATTAGAGTATCGGTCGA | 4.25 log2 normalized intensity
22 | ATCTCCCAGTTCTTTTGACCTTTGCCTCATGCCTAGGGAGATTAGAGTATCGGTCGA | 7.95 log2 normalized intensity
23 | GGCTTGATCCCTGAACTTTGCTCCCACCCTGCCTAGGGAGATTAGAGTATCGGTCGA | 5.57 log2 normalized intensity
24 | GCCCCCGCAGACCCAGTCTTAGGGACTAAGGCCTAGGGAGATTAGAGTATCGGTCGA | 3.86 log2 normalized intensity
25 | TTCCTCCCTTGGAATGTGACCTTAGACCCCGCCTAGGGAGATTAGAGTATCGGTCGA | 8.18 log2 normalized intensity
26 | TATCAGTGTTGACCTCTGGACCTCATCTTCGCCTAGGGAGATTAGAGTATCGGTCGA | 5.36 log2 normalized intensity
27 | TGCTCTCTCATGCCCTTTGCCTCCCTGCATGCCTAGGGAGATTAGAGTATCGGTCGA | 3.45 log2 normalized intensity

Row | Sequence | binding signal
28 | CAAAGGACATTTCTAAAAATAGCCTTACTTGCCTAGGGAGATTAGAGTATCGGTCGA | -0.901 log2 normalized intensity
29 | AAAATATGGACTTTGGAATTAAGAAAAGCTGCCTAGGGAGATTAGAGTATCGGTCGA | 5.25 log2 normalized intensity
30 | GAGTGGACTTTGGCTTATGCAAATGTTATGGCCTAGGGAGATTAGAGTATCGGTCGA | 4.25 log2 normalized intensity
31 | TAATCAGCTTAAGCATACAGATTACATCTCGCCTAGGGAGATTAGAGTATCGGTCGA | -0.798 log2 normalized intensity
32 | CAGTCACAGCAGTGGACTTTGACCTTGGCAGCCTAGGGAGATTAGAGTATCGGTCGA | 10.2 log2 normalized intensity
33 | CTTCAAGTCAGTTGCATGCAACCTTTGTCCGCCTAGGGAGATTAGAGTATCGGTCGA | 5.67 log2 normalized intensity
34 | CCCCTAAAGGAGGCAAGGTCCAAACTTCTCGCCTAGGGAGATTAGAGTATCGGTCGA | 1.7 log2 normalized intensity
35 | TCATCCGCATCTGAAGATAAGAGAAGTTGCGCCTAGGGAGATTAGAGTATCGGTCGA | -0.83 log2 normalized intensity
36 | GCAGAGGCTGCAGAGGTTTCGCAAGGACGTGCCTAGGGAGATTAGAGTATCGGTCGA | -0.792 log2 normalized intensity
37 | CCCCCACACCATTAGAGAACATGTACTTTGGCCTAGGGAGATTAGAGTATCGGTCGA | 3.32 log2 normalized intensity
38 | GTCAAACTTTGGACCCACTGCAGGATTGGAGCCTAGGGAGATTAGAGTATCGGTCGA | 3.52 log2 normalized intensity
39 | TTTTTGGCCTTTACCCCTTGAGTTTGAACTGCCTAGGGAGATTAGAGTATCGGTCGA | 3.59 log2 normalized intensity
40 | AACAGTGAATGTTTCGTAATATTTAGGTGTGCCTAGGGAGATTAGAGTATCGGTCGA | 1.49 log2 normalized intensity
41 | ATCTAAGATTCCCCCTACCCTCAATATCTGGCCTAGGGAGATTAGAGTATCGGTCGA | 4.35 log2 normalized intensity
42 | ATAGCAAAAGTGACCTTTGCTCCAGTTCCCGCCTAGGGAGATTAGAGTATCGGTCGA | 7.8 log2 normalized intensity
43 | TTGAAAGTTTGGTGGACTTTGGCCGTGAAGGCCTAGGGAGATTAGAGTATCGGTCGA | 6.79 log2 normalized intensity
44 | CTCGGCATCATGCCCTTTGGCCCCCAGAGCGCCTAGGGAGATTAGAGTATCGGTCGA | 6.14 log2 normalized intensity
45 | GTCAAATCACTGAAGCGACCCCTCGAGGCAGCCTAGGGAGATTAGAGTATCGGTCGA | 1.42 log2 normalized intensity
46 | AACATGTAATCATTTGGGACAAAGTTCATCGCCTAGGGAGATTAGAGTATCGGTCGA | 4.11 log2 normalized intensity
47 | ATTCCTATCGCCCTTCTGTCAAGTCCAAAGGCCTAGGGAGATTAGAGTATCGGTCGA | -0.648 log2 normalized intensity
48 | GTTATGAGTCTGTTGTCTAACATTTTTGACGCCTAGGGAGATTAGAGTATCGGTCGA | 0.629 log2 normalized intensity
49 | ATCCCCGCTCCCCTCCCCCACCCGCGGTCCGCCTAGGGAGATTAGAGTATCGGTCGA | 6.38 log2 normalized intensity
50 | CTGAATGGAATGAAGATACTGGATAACCTTGCCTAGGGAGATTAGAGTATCGGTCGA | 0.695 log2 normalized intensity
51 | TGGACTTTGATCCTGATGACTGCAGAGCTTGCCTAGGGAGATTAGAGTATCGGTCGA | 5.26 log2 normalized intensity
52 | GGTGACCCCTCAGTTTTTCTCTTTTGACCTGCCTAGGGAGATTAGAGTATCGGTCGA | 4.09 log2 normalized intensity
53 | TCTGAAGATAAATGCCTTAGCTGTGACCATGCCTAGGGAGATTAGAGTATCGGTCGA | 0.619 log2 normalized intensity
54 | CAAATGAATAATCCCCTCCTGGACTTTGGTGCCTAGGGAGATTAGAGTATCGGTCGA | 4.73 log2 normalized intensity
